Screening data (PubChem)
The full list was thinned out, with hits kept by preference.
Cycloheximide cs = Cycloheximide Counterscreen for Small Molecule Inhibitors of Shiga Toxin | max response, % | 12% of 300,000 active | cell reporter, cycloheximide protein synthesis inhibition counterscreen | AID 2314, 2010; in the data active means max response mostly above about 13%, no sharp cut-off; inactive means mostly below about 14%; further: read at 38.3 µM for the half of the compounds with a filed dose
AMA1 RON2 block = qHTS for Inhibitors of AMA1-RON; Towards Development of Antimalarial Drug Lead: Primary Screen | AID 720542, 2013 | Potency, µM (titrated, usually from 58.2 µM), usual class: inhibitors | Plasmodium falciparum AMA1 (3D7) - RON2 peptide interaction | AlphaScreen AMA1-biotinylated RON2 peptide binding | 0.2% of 360,000 active; active means well fitted inhibition curve with a large enough effect; inconclusive means small, poorly fitted or top-dose-only effect; inactive means no such curve, though single readings can be large or run the other way; further: nearly all actives have a fitted effect of over 45% in size
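AMA1 (3D7) with his tag at 25 nM final met compounds first, then biotinylated RON2 peptide at 25 nM; detection used donor plus acceptor beads, 10 µg/mL apiece, read by AlphaScreen after 30 min at room temperature.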
Marburg entry inh = qHTS for inhibitors of binding or entry into cells for Marburg Virus; Marburg virus pseudotyped entry inhibition, cell reporter; Potency, µM (top dose mostly 37.8 µM), usual class: inhibitors; 1.8% of 300,000 active; calls by dose curve; tested in HEK293 cells
Lassa entry inh = qHTS for Inhibitors of binding or entry into cells for Lassa Virus | Lassa virus pseudotype entry inhibition, cell reporter | Potency, µM (highest dose often 37.9 µM), hits mostly inhibitors | 1.2% of 300,000 active | AID 540256, 2011; calls by dose curve; tested in HEK293 cells; further: nearly all actives have a fitted effect of over 50% in size
Shiga inhibitor = A qHTS for Small Molecule Inhibitors of Shiga Toxin. inhibition, % at 38.7 µM. Vero cells, Shiga toxin protein synthesis inhibition reporter. 9.2% of 290,000 active; in the data active means inhibition mostly above about 28%, no sharp cut-off; inactive means mostly below about 43%
Large screens that a line does not name were inactive.

COc1cccc(OC)c1OCCCOc1c(OC)cccc1OC	none
O=[N+]([O-])c1ccc(O)c(/C=N/Nc2ccccc2Cl)c1	Cycloheximide cs 40, Marburg entry inh inconclusive, Lassa entry inh inconclusive, Shiga inhibitor 69
Cc1ccc(-c2nc3cnccn3c2Nc2ccc3c(c2)OCCO3)o1	Cycloheximide cs 34, Shiga inhibitor 22
O=C(c1ccccc1)n1ccn(-c2ccccc2)c1=S	none
Cc1ccc(Nc2ccccc2)cc1	Cycloheximide cs 19.0
COc1ccc(-c2csc(N=C(N)N)n2)cc1	Cycloheximide cs 24.9, Shiga inhibitor 67.7
CCC(C)NS(=O)(=O)c1ccc(S(=O)(=O)N(CCc2ccc(OC)c(OC)c2)Cc2cccs2)cc1 (stereo not given)	Marburg entry inh 3.5µM, Lassa entry inh inconclusive
CC(=NC1CCCC1)c1c(C)[nH]n(-c2nc3ccccc3s2)c1=O	Cycloheximide cs 40, Marburg entry inh inconclusive, Lassa entry inh inconclusive, Shiga inhibitor 75
O=C(O)CCC1CCCC1	none (no result: AMA1 RON2 block, Marburg entry inh, Lassa entry inh)
CCc1ccc(-n2nc(C)c3c(C(=O)Nc4cccc(C(F)(F)F)c4)cc(C)nc32)cc1	none (no result: Cycloheximide cs, AMA1 RON2 block, Marburg entry inh, Shiga inhibitor)
NC(=S)NN=C1C2CC3CC(C2)CC1C3	none
